# Experimental data reported in ChEMBL document CHEMBL4888484, “Replenishing the malaria drug discovery pipeline: Screening and hit evaluation of the MMV Hit Generation Library 1 (HGL1) against asexual blood stage Plasmodium falciparum ,using a nano luciferase reporter read-out” (2022).
# About 420 (8.8%) of roughly 4,800 compounds showed an effect of 50% or more. This is one part of a sample in which strong results are shown more often than they occur.
# Tested on: Plasmodium falciparum
# Test: Confirmatory screen in NF54 nanoGlo assay, in single point, at 2uM, 72h
# Type: functional, Erythrocyte
# Details: timepoint 72 hour
row,Compound,% Inhibition [%]
1,O=S(=O)(Nc1ccc(F)cc1OCC1CC1)c1cn[nH]c1,-12
2,Cc1cccc(C)c1NC(=O)C1CCN(S(=O)(=O)c2c(C)nn(-c3ccccc3)c2C)CC1,-6
3,O=C1O[C@@H](CO)CN1c1cccc(F)c1,-4
4,CC(=O)N(CC[C@]1(Cc2ccccc2Cl)CCOC(C)(C)C1)Cc1ccc(F)cc1,0
5,Cn1cc(N)c(Oc2ccc3c(c2)OCO3)n1,0
6,C#Cc1cc(C(F)(F)F)cc(C#N)c1N,5
7,CC(C)(C)c1ccc(C(=O)N[C@H]2CCCC[C@@H]2NC(=O)c2ccc(C(C)(C)C)cc2)cc1,-5
8,O=C(NCCN1CCCC1)c1ccc2c(c1)OCCO2,-12
9,Cc1cc(C)n2c(=O)c3ccccc3nc2c1C#N,-5
10,CCc1ccc(CNC(=O)C2(N3CCOCC3)CCC2)s1,-5
11,CS(=O)(=O)n1c(CCCc2ccccc2)nc2ccccc21,1
12,Cc1cc(C)cc(Nc2nc(C)cc(=O)n2CC(=O)Nc2ccc(C)cc2Br)c1,-8
13,Cc1ccc(CNC(=O)c2csnn2)n1C,-1
14,Cc1ncccc1C(=O)NCCc1csc(-c2ccccc2)n1,-11
15,Cn1ccnc1[C@@H](NC(=O)c1ccnn1C(F)F)C(C)(C)CO,-2
16,COc1ccc(NC(=O)c2cc(C3CC3)nc3onc(C4CC4)c23)cc1Cl,-3
17,Cc1cccc(NC(=O)c2c(C)sc3ncnc(N4CCCCC4)c23)c1C,10
18,Cc1nc2cc3c(cc2n1CC(=O)Nc1ccc(Cl)cc1)OCCCO3,-4
19,OC(CNC1CCCNc2ccccc21)c1ccc(Cl)s1 (stereo not drawn),58
20,COc1cccc(N2C(=O)N[C@H](C)C2=O)c1,8
21,COc1ccccc1Cn1cnc2c1c(=O)n(C1CCCCC1)c(=O)n2-c1ccccc1Cl,83
22,Cc1csc([C@@H](C#N)C(=O)c2ccncc2)n1,-11
23,CC1([C@@](O)(C#CC[N+]2(C)CCCCC2)c2ccccc2)CCCC1,50
24,COc1cccc(C(=O)N2CCCO[C@H](C(C)C)C2)c1,-9
25,C[C@H]1CCC[C@@H](NCCc2ccccc2)CCC/C=C/c2cc(O)cc(O)c2C(=O)O1,77

row,Compound,% Inhibition [%]
1,CCn1ccc([C@H](C)NC(=O)c2cc(C)c(C)s2)n1,-6
2,Cc1nc(C(=O)Nc2[nH]c(=O)ncc2F)c(-c2ccccc2)o1,85
3,C=CCC(N)(CC=C)c1ccc(C)cc1,-6
4,CCN(C(=O)Cn1ncn2nc(-c3cccc4ccccc34)cc2c1=O)c1ccccc1,1
5,Cc1nc2ccccc2n1C(=O)c1sc2ccccc2c1Cl,-1
6,Cc1cc(C)c2nc(C)cc(Nc3ccc(O)cc3)c2c1,87
7,CCOC(=O)c1cc(-c2ccccc2)n(NC(=O)COc2ccc(Cl)cc2)c1C,-11
8,CCC(C)C(NC(=O)c1ccccc1NC(=O)c1ccco1)C(=O)N1CCCCCC1 (stereo not drawn),-9
9,Cc1cc(C)n(NC(=O)CCn2nc(C(F)(F)F)c(Br)c2C2CC2)c(=O)c1,3
10,C[C@H](C(=O)NCC1CCN(Cc2ccccc2F)CC1)C1CCOCC1,-6
11,CS(=O)(=O)Nc1nc2ccc(NC(=O)c3cc(-c4ccccc4)nc4ccccc34)cc2s1,0
12,Cc1ccc(C(=O)Nc2noc(-c3ccc(C)cc3)c2-c2ccccc2Cl)cc1,-11
13,Cn1cc(CN2CCC(C(=O)NCCCN3CCCCC3)CC2)c2cc(Cl)ccc21,-7
14,Cc1ccccc1CNC(=O)CN(C(C)C)C1CCOCC1,21
15,O=C(Nc1cnc2ccccc2c1)c1ccccc1C(=O)c1ccc(F)cc1,96
16,Cc1cc(N)nc(Nc2ccc(Nc3ccccc3)cc2)n1,87
17,Cc1cc(C)cc(-c2cc3nc(C)cc(N4CCC(C(=O)NCc5cccc(F)c5)CC4)n3n2)c1,79
18,O=C(CCC1CCCC1)N1CCC(N2CCCCCC2)CC1,6
19,O=C(Nc1sc2c(c1C(=O)O)CCC2)c1ccsc1,-3
20,Cc1nccn1-c1cc(CNC(=O)[C@H]2CCCN(S(=O)(=O)c3cccs3)C2)ccn1,2
21,CCc1ccc(CS(=O)(=O)NC(=O)c2cn3ccnc3s2)cc1,6
22,CC(C)N(C)CC1CCN(C(=O)c2cc(-c3ccccc3)c(N3CCOCC3)s2)CC1,-4
23,Cc1ccc(OCCCOc2ccc(CO)nc2)cc1C,3
24,CCc1cc(N2C[C@@H]3NC(=O)CN(C)Cc4ccc(OC)c(c4)Oc4cccc(c4)CO[C@H]3C2)nc(N(C)C)n1,60
25,O=C(c1ccccn1)N1CC(n2cnnc2[C@@H]2CCCO2)C1,-8

row,Compound,% Inhibition [%]
1,O=C(CN1CCN(Cc2ccccc2F)C1=O)NC1CCCCCCC1,-11
2,COc1cccc([C@H]2CC(=O)Nc3nc(N4CCCCC4)sc32)c1,6
3,Cc1cc(F)ccc1CS(=O)(=O)N1CCC(CN2CCOCC2)CC1,-8
4,Cn1ccc2cccc(NC(=O)N3CC(C)(CO)C3)c21,1
5,COc1cccc(N2CCN(C3=NC(=O)[C@@H](C#N)C4(CCCC4)N3)CC2)c1,2
6,Cc1c(C)n(CC(O)CNC(C)c2ccccc2)c2c(Cl)cccc12 (stereo not drawn),64
7,O=C1c2ccccc2[C@@H](Nc2ccc3c(c2)OCCO3)N1c1ccccn1,-17
8,Cc1ccccc1S(=O)(=O)N1CCN(c2c(C)n(-c3ccccc3)c(=O)n(C)c2=O)CC1,1
9,O=c1[nH]c2cc3c(cc2c(=O)n1CCc1nc(-c2ccccc2Br)no1)OCO3,-4
10,COc1nc(NC2CCS(=O)(=O)CC2)ncc1F,75
11,CC(C)N(C)CCOC(=O)c1ccccc1Cl,-1
12,Cc1ccccc1Nc1c(-c2c[nH]c3ccccc23)nc2ncccn12,1
13,CC1(C)C2OCCCC2C1(N)C(=O)Nc1cn[nH]c1 (stereo not drawn),4
14,O=C(c1cc2c(s1)CCCC2)N1CCC[C@H](c2nnc3ccccn23)C1,-17
15,COc1ccc([C@H](C(=O)Nc2ccc(N(C)C)cc2)N(Cc2ccccc2)C(=O)Cc2ccccc2)cc1OC,-4
16,CC(C)Oc1cccnc1C(=O)N(C)c1cnn(C)c1,-5
17,Cc1ccccc1CNC(=O)[C@H]1CCCN(c2nc3cccnc3n(Cc3ccccc3)c2=O)C1,-6
18,CCn1c(=O)c(N2CCC[C@H](C(=O)NCc3ccccc3OC)C2)nc2cccnc21,-7
19,Cc1cccc(-c2nc3nc(C)c(CC(=O)N4CCCCC4)c(C)n3n2)c1,1
20,COc1nc(N)nc(C(Cl)(Cl)Cl)n1,0
21,Cc1cccc(C(=O)N[C@H]2CCN(c3ccccc3)C2=O)c1,13
22,COc1ccc(CCNC(=O)CCCC(=O)Nc2cccnc2)cc1OC,3
23,COc1nc(NC[C@H]2CCCN2C(C)C)ncc1F,66
24,C[C@H]1CCCN(c2nc3ncn(CC(=O)Nc4ccccc4C(F)(F)F)c(=O)c3s2)C1,-15
25,Cc1nc(-c2ccc(NCc3cc4ccccc4o3)nc2)[nH]c(=O)c1C,-10

row,Compound,% Inhibition [%]
1,Cc1nnc2ccc(S(=O)(=O)N(Cc3ccccc3F)c3cc(F)cc(F)c3)cn12,-5
2,Cc1cc(C)n(S(=O)(=O)c2ccc3c(c2)OCCO3)n1,-3
3,CCNC(=O)C(=O)NCc1ccc(OC)cc1,-17
4,CCNc1nc(C)cc(Nc2ccc(NC(=O)c3cc(C)ccc3C)cc2)n1,98
5,COc1ccc([C@@H]2C=C(c3ccc(Cl)cc3)N=C3NC(NC(=O)c4ccccc4OC)=NN32)cc1,97
6,COc1cccc(CNCCCn2ccnc2)c1OCc1ccc(F)cc1,6
7,COCCN(CC1CN(Cc2ccsc2)CC1c1cccc(F)c1)C(=O)C(C)C (stereo not drawn),2
8,Cc1cnccc1NCCNC1CCN(c2ccc3c(c2)CCC3)CC1,72
9,COc1cccc(Cn2c(=O)c3sccc3n(CC(=O)Nc3ccc4c(c3)OCO4)c2=O)c1,10
10,COc1cc2c(cc1OC)[C@@H](NC(=O)c1cnc(C3(C)OCCO3)s1)CCCC2,50
11,CC[C@@H](c1ccncc1)N(C)Cc1cc(-c2ccc(Cl)cc2)no1,-6
12,COc1cc(OC)c(NC(=O)[C@H]2CCCN(c3nc4ccccc4[nH]c3=O)C2)cc1Cl,-2
13,CC(C)(C)OC(=O)N1C2CCC1CC(CC(=O)NC1CCCC1)C2 (stereo not drawn),8
14,CC(C)(CNC(=O)[C@](C)(N)c1ccccc1)C(=O)O,-11
15,Cc1ccc(S(=O)(=O)N2CC[C@H](CC(=O)NCc3ccccc3)C2)c(C)c1,-17
16,N/C(CC(=O)Nc1cccc(Cl)c1)=N/O,-4
17,CCCCC1NC(=O)N([C@@H]2CCC(=O)N[C@H]2c2ccccc2)C1=O (stereo partly drawn),2
18,CC(C)OC(=O)N(CCOC(=O)Nc1cccc(Cl)c1)CCOC(=O)Nc1cccc(Cl)c1,-15
19,CCN(CC)c1ccc(C(=O)Nc2ccc3nc(N4CCCC4)cc(C)c3c2)cc1,85
20,O=C(NCC1CCCCC1)c1cn[nH]c1-c1ccccc1,-4
21,Cc1c(C(=O)c2ccc(Cl)c(Cl)c2)sc2nc3cc(F)c(F)cc3n12,-11
22,O=C(NCC1CCCCC1O)c1cnn2ccncc12 (stereo not drawn),-12
23,Cc1cccc(NC(=O)c2cc(C)nc3c2c(C)nn3-c2ccc(F)cc2)c1,-2
